Measurements published in PubChem BioAssay (NCI).
This is part of a sample that, as a whole, favours compounds with a hit. Of some 79,000 tested, about 15% had one in any assay. Unmarked numbers belong to inactive results. Active and inactive are the calls of the source. Rule as the data show it: active = growth inhibition above about 70%; inactive = the rest.

Experiment: NCI Yeast Anticancer Drug Screen. Data for the rad50 strain (AID 155);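 also: 0% = growth of vehicle-only cultures of the same strain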
Conditions: S. cerevisiae rad50 strain growth inhibition; at 50.0 µM; stronger effect = higher value
Procedure, shortened: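 Compounds were tested on a yeast strain with an engineered DNA damage repair alteration; the reported value is growth inhibition normalised to vehicle treatment.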

Q: For `CC(C)C1CCC2(CC1)CCN(CCCN(C)C)CC2`, which growth inhibition is on record?
A: -4.65%

Q: Which growth inhibition does the source give for `CC1=CC(=O)OC(=O)/C1=C/c1ccc(N(C)C)cc1` here?
A: -11.2%

Q: For `CCN(CC)c1ccc2cc(-c3nc4ccccc4[nH]3)c(=O)oc2c1`, which growth inhibition is on record?
A: 2%

Q: For `C1=C(c2ccccc2)NC2=N[C@H]3CCCC[C@@H]3N2C1c1ccccc1` (stereo not given in full), which growth inhibition is on record?
A: 18.9%

Q: Which growth inhibition does the source give for `Cc1cc2c(c(C)c1O)C(C)(C)CN2C(=O)C(C)(C)C` here?
A: -12.2%

Q: For `COC(=O)CCCC(NC(=O)c1ccc([N+](=O)[O-])cc1)C(=O)OC` (stereo not given), which growth inhibition is on record?
A: 19.1%

Q: With `Cc1[nH]c2ccc([N+](=O)[O-])cc2c1C` as the compound, how does the growth inhibition read?
A: 19.1%

Q: With `Nc1cn(Cc2ccccc2)c(=O)n(Cc2ccccc2)c1=O` as the compound, how does the growth inhibition read?
A: -1.85%

Q: With `CN1CCC(OC(=O)C(O)C2CCCCC2)CC1` (stereo not given) as the compound, how does the growth inhibition read?
A: 23.5%

Q: With `CC(C=O)C1CCCCC1` (stereo not given) as the compound, how does the growth inhibition read?
A: 9.15%

Q: Which growth inhibition does the source give for `Cc1ccc(NC(=O)Nc2cccc(Cl)c2C)cc1C` here?
A: 3.75%

Q: For `C/C(=C/c1c(C)[nH]c(=O)[nH]c1=O)C(=O)O`, which growth inhibition is on record?
A: 10.9%

Q: Which growth inhibition does the source give for `CCN(CC)Cc1cc(Nc2nc(/C=C/c3ccccc3)nc3ccccc23)ccc1O` here?
A: 4.05%

Q: With `O=[N+]([O-])c1ccc(OCCO)c([N+](=O)[O-])c1` as the compound, how does the growth inhibition read?
A: 6.75%

Q: For `O=C(O)c1ccccc1/C=N\NC1=NCCCCN1`, which growth inhibition is on record?
A: -34.2%

Q: Which growth inhibition does the source give for `COc1ccc(-c2onc(-c3ccc([N+](=O)[O-])cc3)c2C2=NCCCN2)cc1` here?
A: 0.45%

Q: For `COCn1c2ccc(OC(C)=O)cc2c2c(=O)oc(N(C)C)nc21`, which growth inhibition is on record?
A: -14.8%

Q: With `O=C(CCl)OCC(CCl)OC(=O)CCl` (stereo not given) as the compound, how does the growth inhibition read?
A: -3.6%

Q: With `CC(C)Cn1cnc2c(Cl)nc3ccccc3c21` as the compound, how does the growth inhibition read?
A: -38.5%

Q: Which growth inhibition does the source give for `CCOC(=O)c1nc(SC)sc1NC(=O)c1ccc(OC)cc1` here?
A: 12.8%

Q: With `CC1(C)C=Cc2c(ccc(C(=O)Cc3ccccc3)c2O)O1` as the compound, how does the growth inhibition read?
A: 24.1%

Q: For `C=CCN1C(C)(C)NC(=S)C1(C)C`, which growth inhibition is on record?
A: -20.8%

Q: Which growth inhibition does the source give for `CCOC(=O)COc1cc2c(cc1C(C)c1cc(OC)c(OC)c(OC)c1)OCO2` (stereo not given) here?
A: 34.6%

Q: Which growth inhibition does the source give for `CCN(CC)c1ncnc2n[nH]nc12` here?
A: -1.5%

Q: Which growth inhibition does the source give for `C/C(=C(/C)c1cc[n+](C)cc1)c1cc[n+](C)cc1` here?
A: 74.4% (active)

Q: With `O=C(O)c1ccc(Cl)cc1[N+](=O)[O-]` as the compound, how does the growth inhibition read?
A: 23.4%

Q: Which growth inhibition does the source give for `CCOc1ccc(CCC(=O)O)cc1` here?
A: 3.55%

Q: Which growth inhibition does the source give for `CCOc1ccc(C(=O)C=O)cc1` here?
A: 11.6%

Q: With `CC1(C)C(N)C(C)(C)C1N` (stereo not given) as the compound, how does the growth inhibition read?
A: -0.05%

Q: With `CCOC(=O)c1c(OC)c(-c2ccccc2)c(=O)n2c3ccccc3n(C)c12` as the compound, how does the growth inhibition read?
A: 18.2%

Q: With `CC1=C(O[Si](C(C)C)(C(C)C)C(C)C)C2CC1(OS(=O)(=O)C(F)(F)F)[C@H]1C(=O)N(c3ccccc3)C(=O)[C@@H]21` (stereo not given in full) as the compound, how does the growth inhibition read?
A: -4.8%

Q: For `O=S1(=O)C(c2ccccc2)C(N2CCCCC2)C1C1CC2c3ccccc3C1c1ccccc12` (stereo not given), which growth inhibition is on record?
A: 19.5%

Q: Which growth inhibition does the source give for `c1cc(N2CCOCC2)ccc1Cc1ccc(N2CCOCC2)cc1` here?
A: -13.2%

Q: For `Nc1nc(N)c(N2CCN(Cc3ccccc3)CC2)c(Cl)n1`, which growth inhibition is on record?
A: 30.1%

Q: Which growth inhibition does the source give for `C=Cn1c2ccccc2c2ccccc21` here?
A: 46.9%

Q: For `CC(C)[C@@H]1CC[C@@H](C)C[C@H]1OC(=O)c1c2n(c3ccccc13)C[C@H]1OC(C)(C)O[C@@H]21`, which growth inhibition is on record?
A: 5.15%

Q: With `CC1(C)CO/C(=C/C(=O)c2ccccc2)N1C(=O)c1ccccc1` as the compound, how does the growth inhibition read?
A: -4.6%

Q: With `Nc1nc(N)c2c(n1)NCN(OCOc1ccc(Cl)cc1)C2` as the compound, how does the growth inhibition read?
A: -5.05%

Q: For `CCC(C(=O)O)C(=O)O.[NH-]CC1CCCC[N-]1.[Pt+2]`, which growth inhibition is on record?
A: 7.7%

Q: For `CC1=NN(C(=O)c2ccccc2O)C(=O)/C1=C/c1cccc([N+](=O)[O-])c1`, which growth inhibition is on record?
A: 47.8%

Experiment: NCI Yeast Anticancer Drug Screen. Data for the mec2-1 strain (AID 157)
Conditions: S. cerevisiae mec2-1 strain, at 50.0 µM, stronger effect = higher value
Procedure, shortened: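 Cells of the genetically defined mec2-1 yeast strain are incubated with test compound. Inhibition of growth is calculated against vehicle-treated controls.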

Q: With `CC(C)C1CCC2(CC1)CCN(CCCN(C)C)CC2` as the compound, how does the growth inhibition read?
A: 25.3%

Q: For `CC1=CC(=O)OC(=O)/C1=C/c1ccc(N(C)C)cc1`, which growth inhibition is on record?
A: 33.8%

Q: Which growth inhibition does the source give for `CCN(CC)c1ccc2cc(-c3nc4ccccc4[nH]3)c(=O)oc2c1` here?
A: -5.3%

Q: For `C1=C(c2ccccc2)NC2=N[C@H]3CCCC[C@@H]3N2C1c1ccccc1` (stereo not given in full), which growth inhibition is on record?
A: 10.4%

Q: For `Cc1cc2c(c(C)c1O)C(C)(C)CN2C(=O)C(C)(C)C`, which growth inhibition is on record?
A: -53%

Q: With `COC(=O)CCCC(NC(=O)c1ccc([N+](=O)[O-])cc1)C(=O)OC` (stereo not given) as the compound, how does the growth inhibition read?
A: -9.45%

Q: Which growth inhibition does the source give for `Cc1[nH]c2ccc([N+](=O)[O-])cc2c1C` here?
A: -5.15%

Q: For `Nc1cn(Cc2ccccc2)c(=O)n(Cc2ccccc2)c1=O`, which growth inhibition is on record?
A: -7.85%

Q: Which growth inhibition does the source give for `CN1CCC(OC(=O)C(O)C2CCCCC2)CC1` (stereo not given) here?
A: 23%

Q: With `CC(C=O)C1CCCCC1` (stereo not given) as the compound, how does the growth inhibition read?
A: 10.1%

Q: With `Cc1ccc(NC(=O)Nc2cccc(Cl)c2C)cc1C` as the compound, how does the growth inhibition read?
A: 11.5%

Q: Which growth inhibition does the source give for `C/C(=C/c1c(C)[nH]c(=O)[nH]c1=O)C(=O)O` here?
A: 13.6%

Q: Which growth inhibition does the source give for `CCN(CC)Cc1cc(Nc2nc(/C=C/c3ccccc3)nc3ccccc23)ccc1O` here?
A: -37.5%

Q: Which growth inhibition does the source give for `O=[N+]([O-])c1ccc(OCCO)c([N+](=O)[O-])c1` here?
A: -5.85%

Q: Which growth inhibition does the source give for `O=C(O)c1ccccc1/C=N\NC1=NCCCCN1` here?
A: -10.3%

Q: Which growth inhibition does the source give for `COc1ccc(-c2onc(-c3ccc([N+](=O)[O-])cc3)c2C2=NCCCN2)cc1` here?
A: -6.65%

Q: For `COCn1c2ccc(OC(C)=O)cc2c2c(=O)oc(N(C)C)nc21`, which growth inhibition is on record?
A: -31.6%

Q: For `O=C(CCl)OCC(CCl)OC(=O)CCl` (stereo not given), which growth inhibition is on record?
A: 29.1%

Q: For `CC(C)Cn1cnc2c(Cl)nc3ccccc3c21`, which growth inhibition is on record?
A: 20.4%

Q: With `CCOC(=O)c1nc(SC)sc1NC(=O)c1ccc(OC)cc1` as the compound, how does the growth inhibition read?
A: -7.3%

Q: With `CC1(C)C=Cc2c(ccc(C(=O)Cc3ccccc3)c2O)O1` as the compound, how does the growth inhibition read?
A: 17.4%

Q: For `C=CCN1C(C)(C)NC(=S)C1(C)C`, which growth inhibition is on record?
A: -4.9%

Q: With `CCOC(=O)COc1cc2c(cc1C(C)c1cc(OC)c(OC)c(OC)c1)OCO2` (stereo not given) as the compound, how does the growth inhibition read?
A: 2.2%

Q: With `CCN(CC)c1ncnc2n[nH]nc12` as the compound, how does the growth inhibition read?
A: -15.6%

Q: Which growth inhibition does the source give for `C/C(=C(/C)c1cc[n+](C)cc1)c1cc[n+](C)cc1` here?
A: 60.6%

Q: For `O=C(O)c1ccc(Cl)cc1[N+](=O)[O-]`, which growth inhibition is on record?
A: -8.5%

Q: Which growth inhibition does the source give for `CCOc1ccc(CCC(=O)O)cc1` here?
A: -9%

Q: With `CCOc1ccc(C(=O)C=O)cc1` as the compound, how does the growth inhibition read?
A: -5.65%

Q: With `CC1(C)C(N)C(C)(C)C1N` (stereo not given) as the compound, how does the growth inhibition read?
A: -14.5%

Q: With `CCOC(=O)c1c(OC)c(-c2ccccc2)c(=O)n2c3ccccc3n(C)c12` as the compound, how does the growth inhibition read?
A: 9.05%

Q: Which growth inhibition does the source give for `CC1=C(O[Si](C(C)C)(C(C)C)C(C)C)C2CC1(OS(=O)(=O)C(F)(F)F)[C@H]1C(=O)N(c3ccccc3)C(=O)[C@@H]21` (stereo not given in full) here?
A: -11.4%

Q: For `O=S1(=O)C(c2ccccc2)C(N2CCCCC2)C1C1CC2c3ccccc3C1c1ccccc12` (stereo not given), which growth inhibition is on record?
A: 32.6%

Q: With `c1cc(N2CCOCC2)ccc1Cc1ccc(N2CCOCC2)cc1` as the compound, how does the growth inhibition read?
A: 0.9%

Q: For `Nc1nc(N)c(N2CCN(Cc3ccccc3)CC2)c(Cl)n1`, which growth inhibition is on record?
A: 10.8%

Q: For `C=Cn1c2ccccc2c2ccccc21`, which growth inhibition is on record?
A: 18.9%

Q: For `CC(C)[C@@H]1CC[C@@H](C)C[C@H]1OC(=O)c1c2n(c3ccccc13)C[C@H]1OC(C)(C)O[C@@H]21`, which growth inhibition is on record?
A: -6.65%

Q: With `CC1(C)CO/C(=C/C(=O)c2ccccc2)N1C(=O)c1ccccc1` as the compound, how does the growth inhibition read?
A: 11.7%

Q: With `Nc1nc(N)c2c(n1)NCN(OCOc1ccc(Cl)cc1)C2` as the compound, how does the growth inhibition read?
A: -6%

Q: For `CCC(C(=O)O)C(=O)O.[NH-]CC1CCCC[N-]1.[Pt+2]`, which growth inhibition is on record?
A: -3.6%

Q: With `CC1=NN(C(=O)c2ccccc2O)C(=O)/C1=C/c1cccc([N+](=O)[O-])c1` as the compound, how does the growth inhibition read?
A: 26.9%
